Reference: PubChem BioAssay (NCATS)
Inconclusive results are not listed. The source holds several records for some structures; these can differ, active in one and inactive in another. Values without a mark were called inactive. Activity calls are given as the source filed them. Unless noted, the call rests on the fitted dose curve; in most records, active means well fitted curve in either direction with a large enough effect (not every such curve was filed as active); inconclusive means small, poorly fitted or top-dose-only effect, or another doubt; inactive means flat fitted curve, though single readings scatter.

Target: Cytochrome P450 1A2 (Homo sapiens) (UniProt P05177)
Sequence (P05177 whole entry, looked up): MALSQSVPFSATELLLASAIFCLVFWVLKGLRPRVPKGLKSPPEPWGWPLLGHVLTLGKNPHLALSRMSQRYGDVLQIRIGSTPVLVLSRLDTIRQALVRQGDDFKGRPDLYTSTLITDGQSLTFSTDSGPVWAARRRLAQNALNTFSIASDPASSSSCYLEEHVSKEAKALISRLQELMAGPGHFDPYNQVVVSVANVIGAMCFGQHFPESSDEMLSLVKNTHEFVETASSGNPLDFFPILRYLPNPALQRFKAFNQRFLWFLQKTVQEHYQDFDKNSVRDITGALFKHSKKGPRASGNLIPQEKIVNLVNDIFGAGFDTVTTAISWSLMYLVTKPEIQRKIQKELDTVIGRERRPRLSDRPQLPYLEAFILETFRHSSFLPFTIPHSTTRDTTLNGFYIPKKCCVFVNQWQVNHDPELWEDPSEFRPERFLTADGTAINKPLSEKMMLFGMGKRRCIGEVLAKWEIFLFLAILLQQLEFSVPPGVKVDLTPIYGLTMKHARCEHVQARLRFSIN
Experiment: p450-cyp1a2 (AID 410; calls by dose curve; further: potency means the concentration at half of the fitted maximal effect;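 on activity change, negative = inhibition: -100% = full effect of reference inhibitor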)
Conditions: recombinant CYP1A2, luciferin-ME demethylation, luminescence; series mostly up to 57 µM; activity change, negative = inhibition: at the top concentration
Method in brief: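 Inhibition was calculated relative to 57 uM furafylline (full inhibition). The reaction used human CYP1A2 at 20nM with Luciferin-ME at its Km, 100uM, driven by an NADPH-regenerating system for 60 min at room temperature.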

| Compound | Potency | activity change, negative = inhibition |
| --- | --- | --- |
| CN(C)C(=O)c1ccc(-c2nc(NCc3cccnc3)c3ccccc3n2)cc1 | 10 µM (active) | – |
| CC(C)NC(=O)N1CCC2(CC1)CCN(C(=O)c1cnccn1)CC2 | – | 0.2% |
| Cc1cccc(CNc2cc(-c3cccc(NS(C)(=O)=O)c3)ncn2)c1 | 10 µM (active) | – |
| CC[C@@]12CCCN3CCc4c(n(c5ccccc45)C(=O)C1)[C@H]32 | 10 µM (active) | -9.8% [at 2.29 µM] |
| c1ccc(Nc2ncnc3ccc(-c4cccnc4)cc23)cc1 | 0.0794 µM (active) | – |
| CS(=O)(=O)N1CCC[C@@]2(CCN(c3ccncc3)C2)C1 | – | -0.8% |
| COCC(=O)N1CCC2(CC1)CN(Cc1nccs1)C2 | – | -7.1% |
| c1ccc(C(c2ccccc2)N2CC3(CCNCC3)C2)cc1 | 15.8 µM (active) | – |

Test system: not listed separately
Experiment: NFAT Signaling Pathway (AID 444);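 further: carbachol stimulus at about its EC50 of 1 µM final; on the % scale 0 is the no-effect control and ±100 the full control effect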
Conditions: Jurkat NFAT-bla M1, carbachol, beta-lactamase ratio, 5 h; at 7.69 µM (top of the series) unless noted
Method in brief: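 Jurkat cells carrying an NFAT-driven β-lactamase reporter and co-transfected muscarinic M1 receptor were treated with compound plus carbachol (1 uM final, an EC50 level) for 5 h at 37 °C. CCF4 loading followed for 1 h at RT; 460/530 nm ratio gave %activity.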

| Compound | activity change, negative = inhibition |
| --- | --- |
| CN(C)C(=O)c1ccc(-c2nc(NCc3cccnc3)c3ccccc3n2)cc1 | 9.73% |
| N#Cc1cccc(NC(=O)N2CC3(CCN(C(=O)c4cccc(F)c4)CC3)C2)c1 | 8.8% |
| CC(C)NC(=O)N1CCC2(CC1)CCN(C(=O)c1cnccn1)CC2 | 7.26% |
| Cc1cccc(CNc2cc(-c3cccc(NS(C)(=O)=O)c3)ncn2)c1 | 20% |
| COc1ccc(C(=O)N2CCC3(CC2)CN(c2ccccn2)C3)cc1 | -14.4% |
| Cc1noc(C)c1-c1nccc(N2CCNCC2)n1 | -5.44% |
| CS(=O)(=O)N1CCC[C@@]2(CCN(c3ccncc3)C2)C1 | -25.4% |
| O=C(c1ccncc1)N1CCC[C@@]2(CCN(c3cccc(-c4ccccc4)c3)C2)C1 | -1.5% |
| c1ccc2c(N3CCNCC3)nc(-c3ccoc3)nc2c1 | -11.1% |
| N#Cc1ccccc1-c1ccc2ncnc(NCc3cccs3)c2c1 | 20.9% |
| CN(C)C(=O)c1ccc(-c2ccc3ncnc(NCc4cccnc4)c3c2)cc1 | 14% |
| O=C(c1cnccn1)N1CCC2(CCN(Cc3ccncc3)CC2)CC1 | -19.7% |
| N#Cc1ccc(CN2CCCC3(CCNCC3)C2)cc1 | -22.5% |
| O=C(Nc1ccccc1)N1CCCC2(CCNCC2)C1 | 6.49% |
| COc1ccccc1CNc1ncncc1-c1ccc(N(C)C)cc1 | -2.91% |
| CN(C)Cc1ccccc1-c1ccc2ncnc(NC3CC3)c2c1 | -9.4% |
| Cc1ccccc1-c1cncnc1N1CCNCC1 | 10.1% |
| O=C(Oc1ccccc1)N1CCC2(CCCN(c3ccncc3)C2)CC1 | -80.6% (active) |
| COc1ccc(Oc2ncc3nc(CCc4ccccc4)c(=O)n(C)c3n2)cc1 | 2.43% |
| COc1cccc(-c2nc(N3CCNCC3)c3ccccc3n2)c1 | -0.232% |
| COc1ccc(NC(=O)N2CC[C@@]3(CCCN(C(=O)c4ccncc4)C3)C2)cc1 | 16.8% |
| COCCn1c(=O)c(-c2ccc(F)cc2)nc2cnc(Oc3ccc(OC)cc3)nc21 | 0.536% |
| Cc1cccc(CNc2ccnc(-c3cccc(NS(C)(=O)=O)c3)n2)c1 | 9.66% |
| CN1CCN(c2nc(-c3cccc(NS(C)(=O)=O)c3)nc3ccccc23)CC1 | 7.49% |
| CN(C)Cc1ccccc1-c1ccc2ncnc(NCc3cccs3)c2c1 | -20.1% |
| O=c1c(CCc2ccccc2)nc2cnc(N3CCOCC3)nc2n1C[C@H]1CCCO1 | -4.34% |

Test system: not listed separately
Experiment: Stat Signaling Pathway (AID 446);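 further: ME-180 cervical cancer cells given 40 pM IL-6 alongside compound; SIE-controlled beta-lactamase reporter measured as 460/530 nm FRET emission ratio; on the % scale 0 is the no-effect control and ±100 the full control effect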
Conditions: ME-180 SIE beta-lactamase reporter, IL-6 stimulated, 5 h; at 7.69 µM (top of the series) unless noted
Method in brief: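 Screening format detects activators and inhibitors alike: ME-180 SIE-bla cells stimulated at 40 pM IL-6 for 5 hrs with compound, then dual-emission beta-lactamase read at 405 nm excitation.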

| Compound | activity, negative = inhibition |
| --- | --- |
| N#Cc1cccc(NC(=O)N2CC3(CCN(C(=O)c4cccc(F)c4)CC3)C2)c1 | -8.78% |
| CC(C)NC(=O)N1CCC2(CC1)CCN(C(=O)c1cnccn1)CC2 | -2.84% |
| Cc1cccc(CNc2cc(-c3cccc(NS(C)(=O)=O)c3)ncn2)c1 | -17.8% |
| COc1ccc(C(=O)N2CCC3(CC2)CN(c2ccccn2)C3)cc1 | -24.1% |
| Cc1noc(C)c1-c1nccc(N2CCNCC2)n1 | -0.568% |
| c1ccc(Nc2ncnc3ccc(-c4cccnc4)cc23)cc1 | 19.3% |
| CS(=O)(=O)N1CCC[C@@]2(CCN(c3ccncc3)C2)C1 | 1.56% |
| O=C(c1ccncc1)N1CCC[C@@]2(CCN(c3cccc(-c4ccccc4)c3)C2)C1 | -6.3% |
| c1ccc2c(N3CCNCC3)nc(-c3ccoc3)nc2c1 | 28% |
| O=C(c1csnn1)N1CCC2(CCCN(c3ccncc3)C2)CC1 | -10.5% |
| N#Cc1ccc(CN2CCCC3(CCN(C(=O)c4cc(C(F)(F)F)cc(C(F)(F)F)c4)CC3)C2)cc1 | -17.3% |
| N#Cc1ccccc1-c1ccc2ncnc(NCc3cccs3)c2c1 | -2.46% |
| CN(C)C(=O)c1ccc(-c2ccc3ncnc(NCc4cccnc4)c3c2)cc1 | -1.99% |
| CN(C)Cc1ccccc1-c1cncnc1NCc1ccccc1 | -4.85% |
| O=C(c1cnccn1)N1CCC2(CCN(Cc3ccncc3)CC2)CC1 | -8.42% |
| O=C(Nc1cccc(F)c1)N1CCC2(CC1)CCN(C(=O)c1cc(C(F)(F)F)cc(C(F)(F)F)c1)CC2 | 8.94% |
| N#Cc1ccc(CN2CCCC3(CCNCC3)C2)cc1 | -0.579% |
| O=C(Nc1ccccc1)N1CCCC2(CCNCC2)C1 | 4.83% |

| Compound | activity, negative = inhibition |
| --- | --- |
| COc1ccccc1CNc1ncncc1-c1ccc(N(C)C)cc1 | -7.61% |
| O=S(=O)(c1ccccc1)N1CCC2(CCN(c3ccncc3)CC2)CC1 | 1.98% |
| CN(C)Cc1ccccc1-c1ccc2ncnc(NC3CC3)c2c1 | -14.6% |
| Cc1ccccc1-c1cncnc1N1CCNCC1 | 1.91% |
| O=C(Oc1ccccc1)N1CCC2(CCCN(c3ccncc3)C2)CC1 | 18.8% |
| COc1ccc(Oc2ncc3nc(CCc4ccccc4)c(=O)n(C)c3n2)cc1 | -11.3% |
| COc1cccc(-c2nc(N3CCNCC3)c3ccccc3n2)c1 | -3.15% |
| COc1ccc(NC(=O)N2CC[C@@]3(CCCN(C(=O)c4ccncc4)C3)C2)cc1 | 5.11% |
| O=c1c(-c2cc(F)cc(F)c2)nc2cnc(Oc3ccccc3)nc2n1C[C@H]1CCCO1 | -1.6% |
| COCCn1c(=O)c(-c2ccc(F)cc2)nc2cnc(Oc3ccc(OC)cc3)nc21 | -13.7% |
| CN1CCN(c2ccnc(-c3ccccc3C(F)(F)F)n2)CC1 | 3.89% |
| CS(=O)(=O)N1CCC2(CCCN(Cc3ccccc3)C2)CC1 | -2.17% |
| CN1CCN(c2nc(-c3cccc(NS(C)(=O)=O)c3)nc3ccccc23)CC1 | -8.68% |
| COc1ccccc1CN1CCC2(CC1)CCN(C(=O)c1cc(C(F)(F)F)cc(C(F)(F)F)c1)CC2 | -3.31% |
| COc1ccc(NC(=O)N2CCC3(CC2)CCN(C(=O)c2cc(C(F)(F)F)cc(C(F)(F)F)c2)CC3)cc1 | -5.72% |
| CN(C)Cc1ccccc1-c1ccc2ncnc(NCc3cccs3)c2c1 | -19.4% |
| O=c1c(CCc2ccccc2)nc2cnc(N3CCOCC3)nc2n1C[C@H]1CCCO1 | -10.8% |
